In PMC11062922 (Nature Chemical Biology, 2023) one finds potency estimated from few doses data, which are given here for eight compounds.

Where two headings read alike, the source gives them in different places.

Common to all, as to design: species or system human, MV4-11 + K-562 + COLO205 + SK-N-BE2 + OVCAR-8
One assay relates to FN3K. The settings on record: read-out: apparent Kd; compound concentrations: 100 nM and 1000 nM (sheet 'Samples'), CATDS: 0.30544658046652101; n = 1.
Another assay relates to ROCK1. The settings on record: read-out: apparent Kd; compound concentrations: 100 nM and 1000 nM (sheet 'Samples'), CATDS: 0.35168740775253199; n = 1.
A further assay deals with ROCK2. The settings on record: read-out: apparent Kd; compound concentrations: 100 nM and 1000 nM (sheet 'Samples'), CATDS: 0.34690050634706199; n = 1.
Another assay concerns FRK. The settings on record: read-out: apparent Kd, compound concentrations: 100 nM and 1000 nM (sheet 'Samples'), n = 1.
Another assay has as its system HCK. The settings on record: read-out: apparent Kd, compound concentrations: 100 nM and 1000 nM (sheet 'Samples'), n = 1.
In another assay the test system is LCK. The settings on record: read-out: apparent Kd, compound concentrations: 100 nM and 1000 nM (sheet 'Samples'), n = 1.
In another assay the test system is LYN. The settings on record: read-out: apparent Kd; compound concentrations: 100 nM and 1000 nM (sheet 'Samples'), CATDS: 0.140123988269205; n = 1.
A further assay concerns MAP2K5. The settings on record: read-out: apparent Kd, compound concentrations: 100 nM and 1000 nM (sheet 'Samples'), n = 1.
The next assay relates to TNK2. The settings on record: read-out: apparent Kd; compound concentrations: 100 nM and 1000 nM (sheet 'Samples'), CATDS: 0.21718962243178; n = 1.
A further assay concerns GAK. The settings on record: read-out: apparent Kd, compound concentrations: 100 nM and 1000 nM (sheet 'Samples'), n = 1.
A further assay has as its system NUAK1. The settings on record: read-out: apparent Kd; compound concentrations: 100 nM and 1000 nM (sheet 'Samples'), CATDS: 0.245714515933597; n = 1.
Another assay has as its system PLK4. The settings on record: read-out: apparent Kd; compound concentrations: 100 nM and 1000 nM (sheet 'Samples'), CATDS: 0.36168703025704801; n = 1.
The next assay has as its system PTK2. The settings on record: read-out: apparent Kd; compound concentrations: 100 nM and 1000 nM (sheet 'Samples'), CATDS: 0.26626379457403998; n = 1.
The next assay concerns NLK. The settings on record: read-out: apparent Kd; compound concentrations: 100 nM and 1000 nM (sheet 'Samples'), CATDS: 0.239785961160628; n = 1.
The test system of another assay is RIPK2. The settings on record: read-out: apparent Kd; compound concentrations: 100 nM and 1000 nM (sheet 'Samples'), CATDS: 0.40204852474639502; n = 1.
In the next assay the test system is NQO1. The settings on record: read-out: apparent Kd; compound concentrations: 100 nM and 1000 nM (sheet 'Samples'), CATDS: 0.42980166948746801; n = 1.
In a further assay the test system is STK10. The settings on record: read-out: apparent Kd; compound concentrations: 100 nM and 1000 nM (sheet 'Samples'), CATDS: 0.42195435963049299; n = 1.
The subject of another assay is TTK. The settings on record: read-out: apparent Kd; compound concentrations: 100 nM and 1000 nM (sheet 'Samples'), CATDS: 0.35015598460163; n = 1.

Regarding `NS(=O)(=O)c1cccc(N/C=C2\C(=O)Nc3ccc(S(=O)(=O)Cc4c(Cl)cccc4Cl)cc32)c1` [GSK398099A], the values for the potency estimated from few doses in the assay with FN3K, in the assay on ROCK1 and in the assay with ROCK2 were 2240 nM, 1680 nM and 1720 nM, respectively.
With `Cc1ccc(C(=O)Nc2ccc(Nc3ccnc4cc(-c5ccccn5)ccc34)cc2O)cc1.Cl` [GW440146A], the potency estimated from few doses in the assay with FRK (CATDS: 0.227181560235134) is 250 nM; in the assay with HCK (CATDS: 0.17687822419951399), 398 nM; in the assay on LCK (CATDS: 0.18982268752043399), 346 nM; in the assay on LYN it was 686 nM; with MAP2K5 (CATDS: 0.111910092443395) it was 1450 nM; in the assay with TNK2, 270 nM.
For the compound `COc1cc2nccc(Nc3ccc(NC(=O)c4ccc(C)cc4)c(O)c3)c2cc1OC.Cl` [GW440132A], the potency estimated from few doses is 691 nM in the assay with FRK (CATDS: 0.28944129909261102), 986 nM in the assay on HCK (CATDS: 0.241643180155243), 643 nM with LCK (CATDS: 0.30139088079166299) and 1640 nM in the assay with MAP2K5 (CATDS: 0.19651058590933199).
Take `CCC(=O)Nc1cccc(Oc2nc(Nc3ccc(N4CCN(C)CC4)cc3OC)ncc2Cl)c1` [WZ4003]: the potency estimated from few doses with GAK (CATDS: 0.18485172893482499) is 1600 nM; in the assay on NUAK1 it was 760 nM; with PLK4, 371 nM; in the assay on PTK2, 643 nM.
In the case of `COc1cc(Nc2ccnc3ccc(C(F)(F)F)cc23)cc(OC)c1OC` [GW577382X], the potency estimated from few doses is 305 nM in the assay on GAK (CATDS: 0.42692129692206698), 1230 nM in the assay with NLK and 340 nM with RIPK2.
Turning to `C#Cc1cccc(Nc2ncnc3ccc(OCCCCNCCS(C)(=O)=O)cc23)c1` [GW680191X], the values for the potency estimated from few doses in the assay with GAK (CATDS: 0.59760522623710299) and in the assay with NQO1 were 804 nM and 1580 nM, respectively.
On to `C#Cc1cccc(Nc2ncnc3cc(OCCOC)c(OCCOC)cc23)c1.Cl` [GW459135A], for which the potency estimated from few doses was 949 nM with GAK (CATDS: 0.61346853975848203) and 2060 nM with STK10.
For `COc1cc(N2CCN(C(C)C)CC2)ccc1Nc1nc(Nc2cccc3ncccc23)c2cc[nH]c2n1` [GSK1511931A], the potency estimated from few doses with GAK (CATDS: 0.87402661457119502) is 83.9 nM; in the assay on TTK, 1080 nM.
